Calls of active or inactive are those of the source. The rule behind the calls is not given here.

For orientation: AC50 means the concentration at which the activity in the assay is half-maximal.

This assay in a line: Biochemical counterscreen for C difficile toxins, absence of UDPG, inhibitor dose response (AID 720650). The conditions noted are these: series mostly up to 19.5 µM. (In general: A counterscreen serves to expose hits that act by an unwanted route or on another target.)
As to `O=C(Nc1nnc(C(F)(F)F)s1)c1ccc(Br)s1`, the AC50 was 8.05 µM (active).
For `CCS(=O)(=O)c1ccc2oc(Nc3ccc(C(C)(C)C)cc3)nc2c1`, the AC50 result is “inactive”.
`CCC(=O)N1CC[C@@H]2[C@H]1c1cc(-c3ccccc3)ccc1N(C)[C@H]2CO`: the AC50 is 4.44 µM (active).
The value for `OCC[C@H]1C[C@H](O)[C@@H](O)[C@@]2(Cc3ccccc3CO2)O1` was “inactive”; that for `Cc1ccccc1NS(=O)(=O)c1ccc(OCC(=O)N2CCCCC2)cc1` was “inactive”.
On to `COc1cc2ccccc2cc1C(=O)N/N=C/c1cccs1`, for which the AC50 result was “inactive”.
Turning to `Cn1c(=O)c2c(nc(N3CCOCC3)n2CCSc2ncccn2)n(C)c1=O`, the AC50 result was “inactive”.
For `CC1CCC/C(=C\c2ccc(O)cc2)C1=O` (stereo not drawn), the AC50 was 7.48 µM (active).
`O=C(NNc1ccc(-c2csnn2)cc1)c1cc(Cl)cc(Cl)c1`: the AC50 is < 0.16 µM (active).
For the compound `CCN1CCN(S(=O)(=O)c2ccc3[nH]c(=O)oc3c2)CC1`, the AC50 result was “inactive”.
On to `O=C(CCn1c(=O)oc2cc(Cl)ccc21)Nc1ccc(O)cc1`, for which the AC50 is 4.49 µM (active).
For the compound `CNC(=O)C1CCN(S(=O)(=O)c2c(C)noc2/C=C/c2cccc(C)c2)CC1`, the AC50 result is “inactive”.
Take `Cc1cc(N/N=C/c2ccc(O)cc2O)nc(N2CCOCC2)n1`: the AC50 is > 39 µM (inactive).
The value for `COC(=O)Cc1ccc(NC(=S)NCc2ccc(OC)cc2)cc1` was “inactive”; that for `Cc1cccc(-n2nnc(C(=O)NCc3ccccc3Cl)c2N)c1` was “inactive”.
As to `Fc1ccc(/C=C\c2nccc3c2[nH]c2ccccc23)cc1`, the AC50 result is “inactive”.
As to `CC(C)(C)c1cc(Cl)c(O)c(NC(=S)NC(=O)c2cccnc2)c1`, the AC50 entry is “inactive”.
Take `COc1ccc(Cl)cc1NC(=O)CN(C)C(=O)c1cc2c(s1)CCCC2`: the AC50 entry is “inactive”.
Turning to `CCOc1ccccc1NC(=O)CCNS(=O)(=O)c1cccc2nonc12`, the AC50 result is “inactive”.
As for `Cc1ccc(NNC(=O)c2ccno2)cc1C`, the half-maximal activity concentration (AC50) was 0.302 µM (active).
In the case of `O=C(Nc1ccccc1F)N(Cc1ccc(F)cc1)Cc1nc2ccccc2c(=O)[nH]1`, the AC50 result was “inactive”.
`COc1cc(/C=N/n2c(-c3ccccc3)n[nH]c2=S)ccc1O`: the AC50 entry is “inactive”.
For `CCSc1nnc(NC(=O)C2CC2c2ccccc2)s1` (stereo not drawn), the AC50 result is “inactive”.
For the compound `COC(=O)C1=C[C@@H](C(=O)OC)[C@@H]2C3=C(C(=O)[C@]2(C)NC(=O)c2ccccc2)[C@H](C)n2c(=O)n(C)c(=O)n2[C@@H]3C1`, the AC50 entry was “inactive”.
On to `O=C(COc1ccccc1)Nc1ccc(S(=O)(=O)Nc2ncccn2)cc1`, for which the AC50 entry is “inactive”.
For `Cc1cc(C)c2nc(C)cc(N/N=C/c3ccc(O)cc3)c2c1`, the AC50 is 12.1 µM (active).
For `O=C(C[C@@H]1C[C@@H]2c3cc(NC(=O)c4ccc5c(c4)OCO5)ccc3O[C@@H]2[C@@H](CO)O1)NCc1cccc(F)c1`, the AC50 result is “inactive”.
For the compound `Nc1cc(=O)[nH]c(SCC(=O)Nc2ccccc2Sc2ccc(Cl)cc2)n1`, the AC50 entry was “inactive”.
For `COc1ccc(C(=O)/C=C/c2ccc(O)cc2)c2c1CC(O)C(C)(C)O2` (stereo not drawn) the value was “inactive”.
Regarding `Cc1ccc(C2=NS(=O)(=O)N(C)C(C(=O)NC(C)c3ccccc3)=C2)cc1` (stereo not drawn), the AC50 entry was “inactive”.
`CCN(CC)C(=O)C1CCN(S(=O)(=O)c2c(C)noc2/C=C/c2cccc(C)c2)CC1`: the AC50 result was “inactive”.
For `CCNC(=O)C[C@H]1CC[C@@H]2[C@H](COc3ccc(NC(C)=O)cc3C(=O)N2C)O1` the value was “inactive”.
Turning to `CN(C(=O)Cn1c(=O)oc2cc(S(=O)(=O)N3CCCC3)ccc21)C1CCCCC1`, the AC50 entry was “inactive”.
As for `CCOc1ccccc1/C=C/c1onc(C)c1S(=O)(=O)N1CCC(C(=O)NC(C)C)CC1`, the AC50 result was “inactive”.
Turning to `NC(=O)c1ccc(NC(=O)CSc2nnc(C3CC3)n2C2CC2)cc1`, the AC50 entry was “inactive”.
With `COc1ccc(C(=O)Nc2ccc3c(c2)C(=O)N(C)[C@@H]2CC[C@H](CC(=O)NCC4CC4)O[C@H]2CO3)cc1`, the AC50 result was “inactive”.
As to `O=C(O)c1ccccc1C(=O)c1ccc2c(c1)N(Cc1cccc(F)c1)C(=O)CO2`, the AC50 is 19 µM (active).
Take `COc1ccc(NC(=O)c2cc(C)nc3ccccc23)c(OC)c1`: the AC50 result was “inactive”.

The values are drawn from PubChem BioAssay AID720650 (Broad Institute, 2013).
